Assay outcomes as filed in PubChem.
tim23-1 inh: growth inhibitors of tim23-1 mutant yeast, primary screen, luminescence, uHTS; S. cerevisiae tim23-1 growth, BacTiter-Glo luminescence, 24 h; inhibition, % at 20 µM; 330,000 compounds, 1.3% hits;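 active = growth inhibition of the mutant yeast at or above 50%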;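 also: temperature-sensitive mutant grown at 25 °C; plate controls were DMSO-treated mutant yeast for no effect and medium wells lacking yeast for full effect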
NLRP3 yeast inh: NALP3 inflammasome inhibitors in reconstituted yeast, primary screen, luminescence, uHTS; Yeast reconstituted NLRP3/ASC/caspase-1, beta-gal luminescence, 24 h; inhibition, % at 10 µM; 330,000 compounds, 0.39% hits; AID 2825, 2010;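 active = inhibition of 50% or more; inactive = inhibition below 50%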;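 also: plate controls were induced DMSO wells for no effect and uninduced yeast grown without galactose for full effect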
NALP1 yeast inh: NALP1 inflammasome inhibitors in reconstituted yeast, colorimetric, S. cerevisiae, triplicate retest | S. cerevisiae NALP1/ASC/caspase-1 growth, X-gal OD620, 72 h | inhibition, % at 10 µM | 280,000 compounds, 0.61% hits | AID 2071, 2009; in the data active = inhibition mostly above about 24%, no sharp cut-off; inactive = mostly below about 32%
tim10-1 inh: growth inhibitors of tim10-1 mutant yeast, primary screen, luminescence, uHTS. inhibition, % at 20 µM. 330,000 compounds, 2.2% hits. S. cerevisiae tim10-1 ts strain growth, BacTiter-Glo, 24 h;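 active = inhibition of at least 40%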;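 also: mutant grown at 25 °C; 0% = DMSO wells with yeast and 100% = wells holding no yeast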
TIM10 inh: growth inhibitors of isogenic TIM10 control yeast, primary screen, counter-screen for tim10-1 yeast inhibitor project, luminescence, uHTS; S. cerevisiae TIM10 strain growth, BacTiter-Glo luminescence, 24 h; 330,000 compounds, 1.4% hits; inhibition, % at 10 µM;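 active = inhibition of 40% or more at the single tested concentration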;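 also: wild-type TIM10 isogenic control strain grown at permissive 25 °C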
tim10-1 confirm: growth inhibitors of tim10-1 mutant yeast, confirmation, single concentration, luminescence, S. cerevisiae | inhibition, % at 20 µM | shares compounds with tim10-1 inh | S. cerevisiae tim10-1 ts strain growth, BacTiter-Glo, 24 h | AID 463213, 2010 | 7,400 compounds, 56% hits;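 active = inhibition of yeast growth at or above a set limit in either of two repeat tests at 20 µM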;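 also: tim10-1 mutant grown at permissive 25 °C to find synthetic lethal compounds; 0% = DMSO yeast wells and 100% = medium wells without yeast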
The depositor's hits bear a star. Most compounds without a hit are left out; they make up all but 4% or so of the library.

How did COc1ccc(OCC(=O)Nc2ccc(N3CCOCC3)c(Cl)c2)cc1 do in these assays?
tim23-1 inh: 26.3; NLRP3 yeast inh: 13.4; NALP1 yeast inh: 3.0; tim10-1 inh: 17.1; TIM10 inh: 10.9

What do the screens show for `COc1ccc(C(=O)n2cc(C(=O)c3cc(C)ccc3O)cn2)cc1`?
tim23-1 inh: 40.5; NLRP3 yeast inh: 10.5; NALP1 yeast inh: 27.1; tim10-1 inh: 19.4; TIM10 inh: 24.9

How did CCn1c(SCc2cccc(C)c2)nnc1-c1ccccc1 do in these assays?
tim23-1 inh: 37.3; NLRP3 yeast inh: -8.0; NALP1 yeast inh: 3.7; tim10-1 inh: 47.4*; TIM10 inh: 29.2; tim10-1 confirm: 29.1

What do the screens show for `Cc1occc1C(=O)Nc1ccc(S(=O)(=O)N2CCCC2)cc1`?
tim23-1 inh: 20.2; NLRP3 yeast inh: 1.4; NALP1 yeast inh: 22.1; tim10-1 inh: 41.6*; TIM10 inh: 22.5; tim10-1 confirm: 26.6

How did COc1cccc(N2C(=O)C(c3ccccc3)=C(c3nc4ccccc4s3)C2NC(C)=O)c1 (centres undefined) do in these assays?
tim23-1 inh: 19.4; NLRP3 yeast inh: 2.3; NALP1 yeast inh: 8.2; tim10-1 inh: 49.2*; TIM10 inh: 39.1; tim10-1 confirm: 42.1*

How did COc1ccc(C2CC(C(F)(F)F)n3nc(C(=O)NCCCn4ccnc4)cc3N2)cc1OC (centres undefined) do in these assays?
tim23-1 inh: -4.8; NLRP3 yeast inh: 5.8; NALP1 yeast inh: 14.2; tim10-1 inh: 8.5; TIM10 inh: 4.3

What do the screens show for `Cc1cccc(CN2CCc3c([nH]c4ccccc34)C2)c1`?
tim23-1 inh: 22.2; NLRP3 yeast inh: -3.8; NALP1 yeast inh: 17.7; tim10-1 inh: 32.9; TIM10 inh: 29.4

Results for CCOc1ccc(NC(=O)c2cccc3c2C(=O)N(Cc2cccnc2)C3)cc1 ?
tim23-1 inh: 24.9; NLRP3 yeast inh: 25.3; NALP1 yeast inh: 24.1; tim10-1 inh: 42.5*; TIM10 inh: 33.5; tim10-1 confirm: 34.7*

Results for O=C(Nc1ccccc1O)c1cccc(S(=O)(=O)Nc2ccccc2O)c1 ?
tim23-1 inh: 15.2; NLRP3 yeast inh: 0.5; tim10-1 inh: -26.8; TIM10 inh: -10.5

Results for COc1ccc(NC(=O)CC(C)n2ccnc2)cc1 (centres undefined) ?
tim23-1 inh: -8.2; NLRP3 yeast inh: 9.5; NALP1 yeast inh: 9.0; tim10-1 inh: -2.8; TIM10 inh: -0.4

How did COC(=O)c1c(NC(=O)c2ccoc2C)sc2c1CCC2 do in these assays?
tim23-1 inh: 21.7; NLRP3 yeast inh: 30.3; NALP1 yeast inh: -18.2; tim10-1 inh: 11.0; TIM10 inh: -10.5

Results for CN(CC(O)Cn1cnc2c1c(=O)n(C)c(=O)n2C)c1ccccc1 (centres undefined) ?
tim23-1 inh: -5.3; NLRP3 yeast inh: -10.8; NALP1 yeast inh: 7.8; tim10-1 inh: 8.1; TIM10 inh: -8.0

How did Cc1cc(N2CCC(C(=O)NC3CCCCC3)CC2)nc(-c2ccccc2)n1 do in these assays?
tim23-1 inh: -7.5; NLRP3 yeast inh: 32.5; NALP1 yeast inh: 15.2; tim10-1 inh: 45.3*; TIM10 inh: 26.5; tim10-1 confirm: 16.1

What do the screens show for `Cc1ccc(C(C)C)c(OCC(=O)Nn2c(C)nc3ccccc3c2=O)c1`?
tim23-1 inh: 49.4; NLRP3 yeast inh: 8.1; NALP1 yeast inh: 20.5; tim10-1 inh: 46.7*; TIM10 inh: 23.0; tim10-1 confirm: 28.4

What do the screens show for `Cc1ccc(/C(N)=N/OC(=O)N2CCOCC2)cc1`?
tim23-1 inh: 29.0; NLRP3 yeast inh: 17.7; NALP1 yeast inh: 19.7; tim10-1 inh: 58.4*; TIM10 inh: 30.5; tim10-1 confirm: 46.1*

Results for Cc1cccc(NCC(=O)N/N=C\c2c[nH]c3ccccc23)c1 ?
tim23-1 inh: 14.5; NLRP3 yeast inh: -4.6; NALP1 yeast inh: -0.9; tim10-1 inh: 21.2; TIM10 inh: 32.3

What do the screens show for `O=C(COc1ccccc1)OCc1csc(Nc2ccccc2)n1`?
tim23-1 inh: 29.3; NLRP3 yeast inh: -8.8; NALP1 yeast inh: 32.7; tim10-1 inh: 16.1; TIM10 inh: 14.8

How did CCCCn1c(N)c(N(CCOC)C(=O)C2CCN(C(=O)c3ccc(F)cc3)CC2)c(=O)[nH]c1=O do in these assays?
tim23-1 inh: -25.2; NLRP3 yeast inh: 12.4; tim10-1 inh: -23.3; TIM10 inh: -0.2

What do the screens show for `Cn1ncc(Cl)c1C(=O)Nc1cccc(Cl)c1`?
tim23-1 inh: 29.3; NLRP3 yeast inh: 16.9; NALP1 yeast inh: -59.3; tim10-1 inh: 47.3*; TIM10 inh: 18.6; tim10-1 confirm: 27.4

How did O=C(c1ccc2nc(Cc3cccc(Cl)c3)oc2c1)N1CCC(O)CC1 do in these assays?
tim23-1 inh: 6.6; NLRP3 yeast inh: 4.0; NALP1 yeast inh: 6.5; tim10-1 inh: 7.5; TIM10 inh: 1.4

How did CN(C(=O)c1ccccc1C(=O)OCC(=O)Nc1ccc(OC(F)F)cc1)c1ccccc1 do in these assays?
tim23-1 inh: 29.5; NLRP3 yeast inh: 22.1; tim10-1 inh: 42.8*; TIM10 inh: 8.5; tim10-1 confirm: 24.1

What do the screens show for `CC12CCC(=O)N1C(C(=O)Nc1nnc(SCc3ccc(F)cc3)s1)CS2` (centres undefined)?
tim23-1 inh: 22.5; NLRP3 yeast inh: 23.0; NALP1 yeast inh: 1.4; tim10-1 inh: 16.0; TIM10 inh: 20.0

How did CCn1ncc(/C=C/C(=O)c2ccccc2)c1C do in these assays?
tim23-1 inh: 33.1; NLRP3 yeast inh: 5.5; NALP1 yeast inh: 27.3; tim10-1 inh: 45.6*; TIM10 inh: 2.6; tim10-1 confirm: 13.9

What do the screens show for `CC1CCCC(NC(=O)CN2CCN(S(=O)(=O)c3ccc(Br)s3)CC2)C1C` (centres undefined)?
tim23-1 inh: 35.1; NLRP3 yeast inh: 7.4; tim10-1 inh: 33.6; TIM10 inh: 19.9

What do the screens show for `O=C(C1CCN(c2ncnc3c2nc2n3CCCCC2)CC1)N1CCN(c2ccc(F)cc2)CC1`?
tim23-1 inh: -28.4; NLRP3 yeast inh: 17.1; NALP1 yeast inh: 7.8; tim10-1 inh: 43.7*; TIM10 inh: -63.2; tim10-1 confirm: -96.8

Results for c1cc(CCCc2ccncc2)ccn1 ?
tim23-1 inh: -8.8; NLRP3 yeast inh: 11.2; tim10-1 inh: -7.8; TIM10 inh: -7.2

How did O=C(COC(=O)c1nc(Cl)ccc1Cl)NCc1cccs1 do in these assays?
tim23-1 inh: 25.0; NLRP3 yeast inh: 0.0; tim10-1 inh: 25.3; TIM10 inh: 2.4

How did COc1cccc(C(=O)Nc2cccc(-c3nc4ncccc4o3)c2C)c1 do in these assays?
tim23-1 inh: 0.2; NLRP3 yeast inh: 14.1; NALP1 yeast inh: -16.9; tim10-1 inh: 1.9; TIM10 inh: 17.4

How did Cc1nc(N2CCN(c3ccccn3)CC2)c2c(C)c(C(=O)Nc3c(F)cc(F)cc3Br)sc2n1 do in these assays?
tim23-1 inh: 27.2; NLRP3 yeast inh: -3.0; NALP1 yeast inh: 4.5; tim10-1 inh: 40.4*; TIM10 inh: 7.0; tim10-1 confirm: 14.6
